ST2 IL33 inh = inhibitors of human ST2 (IL1RL1) binding to IL-33 | AlphaLISA ST2-Fc/biotin-IL-33 interaction, 1 h | inhibition, % for hits at 17 µM | 78,000 tested, 2.3% active | AID 1259354; in the data active means inhibition above about 30%
Target sequence (Q01638 whole entry, looked up): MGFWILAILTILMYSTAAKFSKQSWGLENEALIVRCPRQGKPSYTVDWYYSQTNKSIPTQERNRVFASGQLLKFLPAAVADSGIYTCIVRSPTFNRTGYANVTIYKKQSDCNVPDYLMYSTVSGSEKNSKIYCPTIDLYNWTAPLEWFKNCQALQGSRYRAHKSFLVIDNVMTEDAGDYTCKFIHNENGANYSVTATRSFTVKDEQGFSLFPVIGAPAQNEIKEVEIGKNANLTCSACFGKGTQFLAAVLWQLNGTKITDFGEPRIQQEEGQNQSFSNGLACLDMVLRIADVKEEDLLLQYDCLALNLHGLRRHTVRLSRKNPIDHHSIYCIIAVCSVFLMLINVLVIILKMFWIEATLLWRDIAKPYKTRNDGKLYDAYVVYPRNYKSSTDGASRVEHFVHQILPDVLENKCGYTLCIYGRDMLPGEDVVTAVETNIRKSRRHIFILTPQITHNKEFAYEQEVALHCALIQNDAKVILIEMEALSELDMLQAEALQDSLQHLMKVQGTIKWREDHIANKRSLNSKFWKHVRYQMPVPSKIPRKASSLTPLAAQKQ
A number is an active result; . = inactive. The entries come from a sample that favours hits as a whole.

SMILES	ST2 IL33 inh
O=S(=O)(c1ccccc1)N(Cc1ccccc1)Cc1ccccc1	.
O=C(Nc1nonc1-c1nc2ccccc2[nH]1)c1ccccc1Cl	32%
O=C(CCSCc1ccc(F)cc1)N1CCCN2CCC[C@H]2C1	.
Cc1cccc(-c2nc(NC(=O)N3CCc4c([nH]c5ccccc45)C3)n[nH]2)c1	.
COc1ccc(Cl)cc1N1C(=O)C2CCCN2C1c1ccc(Br)cc1 (configuration not stated)	.
O=c1oc2ccccc2cc1-c1nc2ccccc2c(=O)[nH]1	.
CCc1ccc(CN(C)Cc2ncccc2C(=O)O)nc1	.
O=C1C(N2CCOCC2)=CC(=NS(=O)(=O)c2ccccc2)c2ccccc21	41%
COc1cccc(OCC(O)CN2CCN(Cc3ccc4c(c3)OCO4)CC2)c1 (configuration not stated)	.
CCOc1ccc(-c2nc3s/c(=C\c4ccc(Cl)cc4)c(=O)n3n2)cc1	.
Cc1ccc(N2C(=O)c3ccc(C)cc3C2=O)c(Cl)c1	.
O=C(NC1CCCCCCC1)C1CCCN1S(=O)(=O)c1cccc2nsnc12 (configuration not stated)	33%
COc1ccc2c(c1)c(C(=O)CN1CCOCC1)c(C)n2C	.
COc1ccc(N2CCCS2(=O)=O)cc1NC(=O)c1cccc(Cl)c1	.
CCn1c(C2CCCN(Cc3ccc(OC)c(C)c3C)C2)nn(C)c1=O (configuration not stated)	.
CCOc1ccccc1CC(=O)N1C[C@@H]2[C@@H]3CC[C@@H](C3)[C@@H]2C1	.
Oc1c(Br)cc(C=Nc2ccc(N3CCOCC3)cc2)c(O)c1Br	52%
CCOc1ccccc1Nc1ncnc2c1cnn2-c1ccc(OC)cc1	.
Cc1nc2c(ccc3nc(NC(=O)C(C)(C)C)sc32)s1	.
O=C(c1ccc(F)cc1)N1C[C@@H]2OCC(=O)N(Cc3ccncc3)[C@@H]2C1	.
O=C(NC1CCCC1)C1CCN(Cc2ccc(Cl)cc2)CC1	.
O=C(Nc1ccc(Cl)cc1)NC1CC1	.
CSc1nnc2c(n1)OC(c1ccc(Br)o1)Nc1ccc(Br)cc1-2 (configuration not stated)	.
O=c1[nH]nc(CCc2ccccc2O)n1Cc1ccco1	.
CCN(CC)C(=O)[C@@H](C)[C@@H]1CC[C@@]2(C)CC[C@H](NC(=O)c3cnccn3)[C@@H](C)[C@@H]2[C@H]1O	.
SMILES	ST2 IL33 inh
COC(=O)COc1ccc(Br)cc1	.
CCSc1nc2ccc(NC(=O)CSc3nc4ccccc4[nH]3)cc2s1	.
CC(C)c1ncc(C(=O)N2CCOC(Cc3ccccc3Cl)C2)c(=O)[nH]1 (configuration not stated)	.
O=C(NCc1ccc2c(c1)OCO2)c1ccc2c(Cl)c3c(nc2c1)CCCC3	.
COc1cc([N+](=O)[O-])ccc1NC(=O)c1cc(Cl)ccc1OC	.
CC(CCO)Nc1nc2c(c(=O)n(C)c(=O)n2C)n1Cc1ccccc1Br (configuration not stated)	.
CCN(CC)c1ccc(C(=O)Nc2nc3ccc4sc(C)nc4c3s2)cc1	.
c1nc(N2CCCCCC2)c2c3c(sc2n1)CCCC3	.
CC(C)=C1[C@H]2CC[C@@H]1[C@@H]1C(=O)N(c3sc4c(c3C(N)=O)CCCCC4)C(=O)[C@@H]12	.
Cn1c(=O)c2c(SCC(N)=O)nc(-c3ccco3)nc2n(C)c1=O	.
CCC(C)n1c(Cc2ccc(O)cc2)n[nH]c1=O (configuration not stated)	33%
COc1ccc(/C=C2\C(=O)N(c3cccc(Cl)c3)N=C2C)cc1Br	.
Cc1ccc(C2CC(C(F)(F)F)n3nc(C(=O)N4CCOCC4)cc3N2)cc1 (configuration not stated)	.
COc1cc(NC(=S)N[C@H]2CO[C@H]3[C@@H]2OC[C@H]3OC(=O)Nc2ccc(C(C)=O)cc2)cc(OC)c1	.
CN1CCC(n2cnc(-c3ccccc3)c2-c2cccc3cccnc23)CC1	30%
CCN(CC)C(=O)CSc1cc(=O)n(C)c2ccccc12	.
O=c1c(O[C@@H]2O[C@H](CO)[C@@H](O)[C@H](O[C@@H]3O[C@H](CO)[C@@H](O)[C@H](O)[C@H]3O[C@@H]3OC[C@@H](O)[C@H](O)[C@H]3O)[C@H]2O)c(-c2ccc(O)c(O)c2)oc2cc(O)cc(O)c12	.
O=C(NC1C[C@@H]1c1ccccc1)[C@@H]1CC1c1ccccc1 (some centres not stated)	.
COc1ccc2[nH]c3c(c2c1)CCNC3=O	.
CC(=O)N1/C(=C/c2ccc([N+](=O)[O-])cc2)C(=O)c2ccccc21	51%
Cc1oc(-c2cccs2)nc1CN1CCCC(C(=O)NC2CCCc3ccccc32)C1 (configuration not stated)	.
COc1cccc(Nc2ncnc3sc4c(c23)CCCC4)c1	.
O=C1CC(c2cccs2)CC2=C1C(c1cccc(F)c1)Nc1ccccc1N2 (configuration not stated)	30.0%
COC(=O)[C@@H]1CN(C(=O)c2cccc(F)c2)CCN1C(=O)c1cccnc1	.
COc1ccc2nc3oc(C(=O)Nc4ccc(F)cc4F)cc3cc2c1	.
SMILES	ST2 IL33 inh
Cc1cc(C)n(-c2ccccc2)n1	.
CCOc1ccccc1C1C(C(=O)OC)=C(N)OC2=C1C(=O)CC(C)(C)C2 (configuration not stated)	.
CCc1c(C)nn(CC(=O)N2CCNCC2C(=O)N2CCOCC2)c1C (configuration not stated)	.
COc1ccc(N2CCN(Cc3cc(OC)c(O)c([N+](=O)[O-])c3)CC2)cc1	.
O=[N+]([O-])c1cc2c(cc1C=Nc1ccc(Cl)c(C(F)(F)F)c1)OCO2	.
CCN(CC)C(=O)Cn1c(=O)n(CC2CCC(C(=O)NC(C)C)CC2)c(=O)c2sccc21 (configuration not stated)	.
CCC(=O)Nc1cc2nn(-c3ccc(OC)c(Cl)c3)nc2cc1C	.
CC1CN(C(=O)c2ccco2)CCN1C(=O)c1ccco1 (configuration not stated)	.
CCOC(=O)N1CCN(C(=O)Nc2ccc3nc(C)c(C)nc3c2)CC1	.
COC(=O)C1=C(NC(=O)c2ccc(OC)cc2OC)CCS1	32%
COc1ccc(C2=NN3C(C2)c2ccccc2OC3c2ccco2)cc1 (configuration not stated)	.
CC(=O)N1CCN(C[C@@H]2C=C(C)[C@H](Cc3nnc(-c4ccccc4)o3)C[C@H]2C(C)C)CC1	.
Cc1ccc(NS(=O)(=O)c2ccc3[nH]c(=O)c(=O)[nH]c3c2)c(Cl)c1	37%
N#C/C(=C\c1cccs1)c1nc(-c2cccs2)cs1	64%
Cc1ccc(NC2CCCN(C(=O)c3cc(=O)c4ccccc4o3)C2)cc1C (configuration not stated)	.
CC1=Nc2c([nH]c3ccccc23)-c2cc(C)ccc2N1	32%
O=C(Nc1nc(-c2cc3ccccc3oc2=O)cs1)c1ccccc1Br	.
CCOc1ccc(C(=O)Nc2c(C)cccc2CC)cc1[N+](=O)[O-]	.
CN(CC1CCCCO1)C(=O)c1cc(Cn2cnc3ccccc32)[nH]n1 (configuration not stated)	.
Cc1nc(-c2ccc(-n3cnnc3)cc2)n[nH]1	.
FC(F)(F)c1cccc(N2CCN(C3CCCN(Cc4cnc[nH]4)C3)CC2)c1 (configuration not stated)	.
CCN(CC)C(=O)C1CCCN(C(=O)CC2(c3ccccc3Cl)CC(=O)N(CCOC)C2=O)C1 (configuration not stated)	.
COc1ccc(N2CCN(c3cc(N4CCN(C)CC4)ccc3[N+](=O)[O-])CC2)cc1	44%
O=[N+]([O-])c1ccc(S(=O)(=O)N2CCN(c3ccc(Cl)cc3)CC2)cc1	33%
O=C(NC1CCCC1)c1ccc(NC(=O)C2CCCO2)cc1 (configuration not stated)	.
COc1ccc(C2C(C#N)=C(N)Oc3n[nH]c(C)c32)cc1OCc1ccccc1 (configuration not stated)	.
O=C(CCCc1ccccc1)Nc1ccccc1-c1ccccc1	.
Cn1c(=O)c2c(SCC(=O)N3CCCCC3)nc(-c3ccco3)nc2n(C)c1=O	.
Clc1ccc(-c2csc(=Nc3ccccc3)n2CCCN2CCOCC2)cc1	64.0%

Compound activity (PubChem BioAssay)
